RecA splice inh: inhibitors of M. tuberculosis RecA intein splicing; P9WHJ3; cell-free RecA intein splicing, fluorescence; inhibition, % (test concentration not listed); hit rate 0.75% among 290,000; in the data active means inhibition above about 30%;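 further: 0% = vehicle wells and 100% = reference inhibitor control wells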
UGM FP inh: inhibitors of M. tuberculosis UDP-galactopyranose mutase. purified UGM, fluorescence polarization probe displacement. inhibition, % at 10 µM. hit rate 0.06% among 320,000. AID 504406; in the data active means inhibition above about 10%, passing the limit was not always enough
Target sequence (P9WIQ1 whole entry, looked up): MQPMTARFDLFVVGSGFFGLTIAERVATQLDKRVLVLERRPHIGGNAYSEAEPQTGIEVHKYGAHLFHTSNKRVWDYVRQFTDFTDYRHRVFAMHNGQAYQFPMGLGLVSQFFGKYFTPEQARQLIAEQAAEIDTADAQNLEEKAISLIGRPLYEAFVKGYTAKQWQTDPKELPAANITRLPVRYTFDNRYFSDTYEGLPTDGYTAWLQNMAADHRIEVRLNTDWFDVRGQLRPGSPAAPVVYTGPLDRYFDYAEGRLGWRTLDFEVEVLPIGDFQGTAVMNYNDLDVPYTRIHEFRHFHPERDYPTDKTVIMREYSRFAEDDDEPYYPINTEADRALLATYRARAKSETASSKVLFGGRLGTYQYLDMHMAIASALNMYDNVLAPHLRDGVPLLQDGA
FBA Mtb inh: inhibitors of M. tuberculosis fructose-bisphosphate aldolase; purified M. tuberculosis FBA, fluorescence read-out; P9WQA3; inhibition, % at 1 µM; hit rate 2.3% among 360,000;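 further: 0% = vehicle and 100% = reference inhibitor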
BH1578 lux ind: inducers of Vibrio cholerae quorum light production without autoinducers | V. cholerae BH1578 lux reporter, luminescence, 6 h | activation, % at 18.7 µM | hit rate 0.16% among 350,000; in the data active means activation mostly above about 9.7%, no sharp cut-off
Rv3671c protease: Rv3671c (M. tuberculosis) protease inhibition | hit rate 0.048% among 320,000 | inhibition, % at 5.96 µM | P9WHR9; in the data active means inhibition above about 38%;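 further: extracellular domain of Rv3671c used as enzyme; 0% = enzyme with DMSO and 100% = no enzyme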
GDH-TPI counter-1: counter-screen for M. tuberculosis FBA inhibitors: GDH-TPI coupled enzymes; inhibition, % at 4.8 µM; GDH-TPI coupled enzyme counterscreen, NADH absorbance; hit rate 1.2% among 360,000; in the data active means inhibition above about 30%;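 further: 0% = DMSO wells and 100% = wells lacking the enzyme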
Mtb FBA confirm: confirmation of M. tuberculosis fructose-bisphosphate aldolase inhibitors; shares compounds with FBA Mtb inh; inhibition, % at 1 µM; purified M. tuberculosis FBA, fluorescence read-out; hit rate 78% among 5,600;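 further: 0% = vehicle wells and 100% = reference inhibitor wells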
GDH-TPI counter-2: GDH-TPI inhibition counter-screen for FBA inhibitors. inhibition, % at 1 µM. shares compounds with FBA Mtb inh. GDH-TPI coupled enzyme counterscreen, fluorescence. hit rate 81% among 5,600. AID 652141; in the data active means inhibition above about 10%
GDH-TPI dose: inhibits GDH-TPI coupling enzymes in dose response; shares compounds with FBA Mtb inh; GDH-TPI coupled enzyme assay, fluorescence, artifact counterscreen; IC50, µM; hit rate 79% among 170; call rule not given here
* marks the source's active call; other numbers are inactive results; i = inactive; nt = no result shown; + = active, no number. This is a sample that favours compounds with a hit; in the whole collection about 4.1% have one here. Unless noted, no stated cut-off is given here; in the data, active means inhibition above about 27%; inactive means the rest.

SMILES	RecA splice inh	UGM FP inh	FBA Mtb inh	BH1578 lux ind	Rv3671c protease	GDH-TPI counter-1	Mtb FBA confirm	GDH-TPI counter-2	others
CSc1nnc(-c2ccc(S(=O)(=O)N3CCCC3)cc2)n1C	-2.8	-2.0	46.5*	0.2	-0.7	1.6	92.1*	71.1*
Nc1ccccc1C(=O)NCCN1CCNC1=O	0.1	3.5	92.6*	1.1	-3.0	10.2	89.9*	76.9*
Cc1ccc(S(=O)(=O)N2C[C@H]3C(=O)C[C@@H](c4ccccc4)N(S(=O)(=O)c4ccccc4C)[C@H]3C[C@H]2c2ccccc2)cc1	nt	nt	5.0	nt	nt	nt	nt	nt
O=C(COC(=O)c1cc[n+]([O-])cc1)Nc1cc([N+](=O)[O-])ccc1Cl	3.6	-0.1	-2.2	3.5	-1.7	5.6	nt	nt
Clc1ccc(/C=C/c2nc3ccccc3[nH]2)cc1	5.6	0.4	53.5*	nt	-16.8	38.9*	+	124.0*
CCN(c1ccccc1)S(=O)(=O)c1ccc(C(=O)N2CCN(c3ccccc3F)CC2)cc1	nt	nt	-4.8	-0.3	nt	4.4	nt	nt
CCOC(=O)C1CCN(C(=O)COc2ccc3c(C)cc(=O)oc3c2)CC1	0.0	0.4	34.9*	i	1.9	5.0	148.0*	135.8*
CC(=O)N(C(C)=O)c1ncc2c([nH]c3ccccc32)c1C#N	nt	-1.5	38.5*	-6.7	-1.9	10.8	+	189.3*
Cc1ccccc1N(CC(=O)NC1CCCC1)C(=O)C1(C)CC(=O)N=C2C=CC=CN21 (stereo unspecified)	1.9	-1.9	73.9*	-0.4	-2.9	12.4	104.2*	94.1*
Cc1cccc(OCC(=O)Nc2ccc3c(C)cc(=O)oc3c2)c1	0.2	-0.9	14.7	-0.3	9.5	15.1	nt	nt
O=c1cc(C(F)F)oc2c1ccc1ccccc12	0.0	5.0	31.2*	1.6	2.4	16.7	59.1*	45.7*
Cn1c(/C(C#N)=C/c2cccc(O)c2)nc2ccccc21	4.1	-1.9	1.6	-0.3	1.4	16.4	nt	nt
CC1(C)Oc2ccc(/C=C/C(=O)N3CCOCC3)c(O)c2C(N2CCOCC2)C1O (stereo unspecified)	-4.4	-1.1	nt	nt	-7.1	nt	nt	nt
CN(C)c1ccc(-c2ccnc3c2CC(C)(C(=O)NCc2ccccc2)O3)cc1 (stereo unspecified)	nt	nt	48.8*	-0.6	nt	14.6	-4.6	-4.3
O=C1c2cccnc2-c2ncccc21	-1.1	3.9	1.8	i	-9.5	5.0	nt	nt
O=C(NC1CCCC1)c1ccc2c(c1)N(Cc1ccccc1)CCS2	-5.2	0.8	90.3*	-7.1	7.2	9.5	103.4*	115.8*
C[C@H](O)[C@@H]1C(=O)N2CCc3c([nH]c4ccccc34)[C@@H]2C[C@@H]1N(C)C(=O)c1ccco1	nt	nt	67.2*	nt	nt	nt	144.4*	132.4*
COc1cc2c(cc1OC)CN(Cc1ccccc1)CC2	-1.9	-2.3	7.6	-0.2	1.6	16.9	nt	nt
CS(=O)(=O)Nc1ccccc1C(=O)NCC1(N2CCCCC2)CCCCC1	-1.7	3.8	44.6*	-0.3	4.9	-2.2	8.9	-5.0
O=C(CSc1nnnn1C1CC1)N1CCN(c2ccccc2F)CC1	nt	0.3	1.8	i	-1.6	3.5	nt	nt
COc1ccc2nc(C)cc(SCC(=O)N/N=C/c3ccco3)c2c1	-0.7	3.9	3.3	-0.2	-4.6	1.5	nt	nt
COc1ccccc1-c1cc(NC(C)=O)c2ncc(-c3ccc(S(C)(=O)=O)cc3)n2c1	nt	nt	58.5*	i	nt	16.1	71.4*	61.7*
Cc1ccc(S(=O)(=O)/N=C(/Nc2nc(C)cs2)c2ccccc2)cc1	nt	1.3	0.0	i	3.0	16.9	nt	nt
